Screening results as filed in PubChem.
PK Bst – pyruvate kinase (B. stearothermophilus) modulation. purified pyruvate kinase, luminescence ATP production; ribose 5-phosphate activator present at AC10. actives 1.2% (n = 51,000). Potency, µM; in the data active means potency below about 11 µM; inconclusive means mostly about 12 µM to 25 µM;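 the screen sought inhibitors and activators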;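 further: scaled between full activation by ribose 5 phosphate and full inhibition by luteolin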
GBA mod – alters purified human glucocerebrosidase activity; AID 360; Potency, µM; P04062; purified enzyme, resorufin glucoside fluorescence (screen aimed at inhibitors), 20 min; actives 1.1% (n = 48,000); in the data active means potency below about 15 µM; inconclusive means mostly about 16 µM to 33 µM;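 further: the screen sought inhibitors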
Target sequence (P04062 whole entry, looked up): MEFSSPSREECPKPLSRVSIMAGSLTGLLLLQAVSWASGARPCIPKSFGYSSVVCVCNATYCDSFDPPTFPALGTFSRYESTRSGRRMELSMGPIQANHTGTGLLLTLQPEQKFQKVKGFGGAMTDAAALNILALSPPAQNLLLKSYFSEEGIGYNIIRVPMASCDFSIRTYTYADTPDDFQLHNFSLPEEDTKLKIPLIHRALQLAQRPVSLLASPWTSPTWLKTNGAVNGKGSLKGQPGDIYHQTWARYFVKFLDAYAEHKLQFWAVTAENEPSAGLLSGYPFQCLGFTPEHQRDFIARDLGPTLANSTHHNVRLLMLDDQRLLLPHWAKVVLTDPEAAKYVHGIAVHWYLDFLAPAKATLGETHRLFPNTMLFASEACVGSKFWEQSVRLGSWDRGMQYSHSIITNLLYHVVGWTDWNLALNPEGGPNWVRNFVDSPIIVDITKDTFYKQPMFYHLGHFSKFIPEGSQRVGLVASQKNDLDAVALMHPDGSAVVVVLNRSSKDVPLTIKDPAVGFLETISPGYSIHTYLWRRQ
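Compounds titrated against 0.2 nM normal enzyme, 30 uM resorufin beta-D-glucopyranoside substrate, citrate/phosphate buffer with taurocholate and tween-20, pH 5.9. Reaction ran 20 min at room temperature; fluorescence (Ex 548/Em 600) gave AC50.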
FLuc inh – firefly luciferase inhibition; Potency, µM (titrated, usually from 57.1 µM), inactives show at the highest dose activity change, negative = inhibition, actives largely listed as inhibitors; purified firefly luciferase, luminescence, 8 min; P08659; actives 2.2% (n = 72,000); active means well fitted inhibition curve with a large enough effect; inconclusive means small, poorly fitted or top-dose-only effect; further: on the % scale 0 is the no-effect control and ±100 the full control effect; nearly all actives have a fitted effect of over 40% in size
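Firefly luciferase (PKLight detection mix) with 10 uM ATP in pH 7.2 imidazole buffer (KCl, MgCl2, Tween 20, BSA). Compounds tested across a concentration series (qHTS). Luminescence read after 8 min at ambient temperature.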
The depositor's hits bear a star; i = inactive; ? = inconclusive; . = no result given; [ ] = another dose, or the depositor's remark. This is a sample that favours compounds with a hit; in the whole collection about 3.4% have one here. Potency means the concentration at half of the fitted maximal effect.

SMILES	PK Bst	GBA mod	FLuc inh
CCC(=O)N[C@@H]1Cc2ccccc2[C@@H](c2ccccc2)C1	.	.	2%
Oc1ccccc1C1=Nc2nc3ccccc3n2C(c2ccccc2)C1 (stereo not drawn)	.	15*	?
O=C(O)c1cc(NCc2ccccc2C(F)(F)F)ccc1N1CCOCC1	>57	13*	0%
CNC[C@@H](SC)c1ccc(O)c(O)c1	.	.	-8%[11.4 µM]
c1c[nH]c(CN2CCOCC2)n1	.	.	2%[11.4 µM]
COc1cccc([C@H]2Oc3ccc(OC)cc3/C(=N\OC[C@@H](O)[C@@H]3O[C@@H]4OC(C)(C)O[C@@H]4[C@H]3O)[C@@H]2O)c1	.	.	-2%[11.4 µM]
COCCn1c(C)cc(C(=O)COC(=O)c2n[nH]c3ccccc23)c1C	1.4*	>77	1.3µM*
CCOC(=O)c1ccc(NC(=O)N2CCc3ccccc32)cc1	i	>77	4µM*
CN(C)S(=O)(=O)c1ccc(NC(=O)c2ccccn2)cc1	.	>77	?
c1cnc(N2CCN(c3ncnc4c3oc3ccccc34)CC2)nc1	>57	5.7*	-1%
Cc1ccc(CSc2nnc(-c3cccs3)n2C)cc1	>57	>77	-2%
Cc1nc2cnc(N(C)C)nc2n(Cc2ccc(F)cc2)c1=O	.	.	1%[11.4 µM]
OC[C@@H]1O[C@H](O)[C@@H](Cl)[C@H](O)[C@@H]1O	.	.	-1%
O=C(Cn1cnc2ccccc2c1=O)NCC(=O)N1CCN(c2ccccn2)CC1	>57	>77	1%
CS(=O)(=O)N1CCC2(CCN(C(c3ccccc3)c3ccccc3)CC2)CC1	.	.	2%[11.4 µM]
c1ccc2[nH]c(SCc3ccc(-c4nnco4)cc3)nc2c1	.	>77	?
CCCC(=O)N1CCN(c2ccc(NC(=O)c3cc4ccccc4o3)cc2Cl)CC1	>57	4.2*	-10%
O=C(O)c1nnsc1COCc1ccccc1	.	.	1%[11.4 µM]
COCCn1c(C)cc(C(=O)COC(=O)c2c(C)nn(Cc3ccccc3)c2C)c1C	>57	>77	-3%
O=C(CSc1ccc2nnc(-c3ccc(F)cc3)n2n1)N1CCOCC1	.	.	1%
c1ccc(-c2noc(-c3cccc4ccccc34)n2)nc1	9.6*	>77	7.9µM*
CO[C@H]1COC(=O)CCC[C@H](C)[C@H](OC)COC(=O)C/C=C\[C@@H]1C	.	.	1%[11.4 µM]
O=C(c1cc2ccccc2o1)c1cccs1	?	>77	?
Cc1cc(C(=O)CN2C(=O)NC(c3ccccc3)(c3ccccc3)C2=O)c(C)n1Cc1ccco1	>57	>77	-2%
COC(=O)C1C(=O)c2c([nH]c(C(=O)OC3CCCCC3)c2C)CC1C (stereo not drawn)	.	.	1µM*
SMILES	PK Bst	GBA mod	FLuc inh
COc1cc(NC(=O)c2csc3c2CCCC3)ncn1	>57	>77	13µM*
COc1cccc(-c2cn3nc4c(nc3n2)CCCC4)c1	4.6*	>77	3.2µM*
O=C(Nc1ccc2c(c1)OCCO2)C1CCC1	>57	>77	-3%
COc1cc(NC(=O)c2ccc(-c3ccc(Br)cc3)o2)ccc1NC(=O)C(C)C	>57	>77	0%
O=C(CCCOc1ccc(Cl)cc1)N1CCOCC1	>57	>77	2%
CC(=O)Nc1cccc(NC(=O)c2cc3ccccc3o2)c1	?	>77	13µM*
CCCCc1ccc(-c2ccc(C)cc2O)nc1	9.8*	>77	10µM*
CCOC(=O)c1c(C)[nH]c2ccc3c(c12)CN1CCc2cc(OC)ccc2[C@@H]1O3	.	.	1%
Cc1ccc(C(=O)Nc2nc3c(s2)CCCC3)o1	>57	>77	0%
NC[C@H](O)C1CCCCCCC1	.	.	3%
CN1CCN(c2ncc3nc(-c4cccc(C#N)c4)c(=O)n(C)c3n2)CC1	.	.	1%[11.4 µM]
COc1ccc(NC(=O)Nc2ccc(OCC(=O)N3CCOCC3)cc2)cc1OC	.	.	13µM*
O=C(Nc1nc2c(s1)CCCC2)c1ccc(Br)o1	.	.	6.3µM*
COc1ccc2[nH]cc(CCNc3ncncc3-c3ccoc3)c2c1	.	.	0%[2.29 µM]
COc1ccccc1Nc1nc(N)nc(CSCCO)n1	.	>77	-22%
COc1cccc(Cn2c(=O)c(-c3cccc(F)c3)nc3cncnc32)c1	.	.	-1%[11.4 µM]
CCOc1ccccc1NC(=O)c1ccccc1-c1nc(-c2ccccc2OC)no1	.	>77	25µM*
O=C(/C=C\c1ccc(O)c(O)c1)O[C@H]1C[C@@](O)(C(=O)O)C[C@H](O)[C@@H]1O	.	.	-1%[11.4 µM]
O=C(Nc1cccc(-c2nc3ccccc3[nH]2)c1)c1ccco1	i	?	25µM*
C[C@H]1COC(=O)[C@H]2CCCN2C(=O)[C@@H](C)COC(=O)[C@H](Cc2ccccc2)NC1=O	.	.	0%[11.4 µM]
CC1(C)O[C@H]2O[C@@H]([C@H](O)CON3C(=O)c4ccccc4C3=O)[C@H](O)[C@H]2O1	.	.	0%[11.4 µM]
O=C(NCCc1nc2ccccc2[nH]1)c1ccc(F)cc1	>57	?	0%
CCNc1ncc2nc(-c3cc(F)cc(F)c3)c(=O)n(CCc3ccccc3)c2n1	.	.	0%[11.4 µM]
CCN1CCN(c2ccc(NC(=O)Cc3ccccc3)cc2)CC1	>57	i	0%
CCCCn1cnc2cc(NCc3cccc(OC)c3O)ccc21	>57	?	-11%
SMILES	PK Bst	GBA mod	FLuc inh
O=C(Nc1ccc2c(c1)OCCO2)NC1CCCCC1	.	.	7.9µM*
Clc1ccc(CN2CCCN(Cc3ccc(Cl)cc3)C2c2cc3ccccc3c3ccccc23)cc1	.	.	2%[11.4 µM]
CCOC(=S)SCC(=O)O	.	.	4%[11.4 µM]
Oc1ccc(Nc2nc(-c3ccc(O)cc3)cs2)cc1	8*	i	16µM*
COc1cc(NC(=O)c2cc(-c3cccc(O)c3)on2)cc(OC)c1OC	.	.	-2%
CC(C)CN1CCC2(CC1)CCN(C(=O)c1cccn1C)CC2	.	.	3%[11.4 µM]
Cn1c(=O)n(CCc2ccccc2)c(=O)c2c1nc1n2CCCN1Cc1ccccc1	>57	i	3%
c1cncc(CSc2ncnc3nc[nH]c23)c1	.	.	1%[11.4 µM]
Cc1ccc2cc3cc(C(=O)N4CCCCC4C)oc3nc2c1 (stereo not drawn)	?	>77	13µM*
COc1ccc(-n2c(=O)c(-c3ccc(F)cc3)nc3cncnc32)cc1	.	.	-3%[11.4 µM]
CCCCOc1ccc(-c2nnn(CCC(=O)N3CCOCC3)n2)cc1	.	>77	6.3µM*
Fc1cccc(CSc2ncnc3c2ncn3[C@H]2CCCS2)c1	.	.	1%[11.4 µM]
Clc1ccc(-c2nnc3sc(Cc4cccs4)nn23)c(Cl)c1	9.5*	.	0%[25.5 µM]
CCOc1ccccc1C1NC(=O)NC(C)=C1C(=O)OC1CCCC1C (stereo not drawn)	>57	i	-4%
COc1ccccc1CN1CCC2(CC1)CCN(S(C)(=O)=O)CC2	.	.	1%[11.4 µM]
Cc1ccc(S(=O)(=O)Nc2ccccc2C=O)cc1	.	.	2%[11.4 µM]
CN(C)CCCc1c2ccccc2nc2ccc(Cl)cc12	.	.	2%[11.4 µM]
COc1ccccc1-n1cc(C(=O)NCC(=O)N2CCN(c3ccccn3)CC2)c2ccccc2c1=O	?	>77	6.3µM*
COc1ccc(N2C(=O)CC(Sc3nnc(-c4ccccc4)o3)C2=O)cc1 (stereo not drawn)	.	.	-11%
